Source: PubChem BioAssay (several laboratories)
The list is not random: actives were taken first. Their share in the collection is about 0.93%.
LYP act: LYP phosphatase activators, primary screen, biochemical, DiFMUP fluorescence, 2 µM. actives 0.11% (n = 96,000). recombinant LYP; 0 = plate median, 100 = signal doubled. AID 697, 2007. activation, % at 2 µM. Tyrosine-protein phosphatase non-receptor type 22 (Homo sapiens), Q9Y2R2;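 active means activation at 2 µM above a set limit, the mean plus 5 SD, cut at about 37% in these data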
PLK1 kinase inh: human PLK1 kinase inhibitors, primary screen, biochemical, TR-FRET; AID 619, 2007; Serine/threonine-protein kinase PLK1 (Homo sapiens), P53350; actives 0.53% (n = 97,000); recombinant PLK1 kinase, TR-FRET peptide phosphorylation; inhibition, % at 10 µM;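 active means inhibition of 50% or more in the single-concentration screen; inactive means inhibition below 50%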;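 further: 0% = DMSO max control and 100% = H-89 dihydrochloride min control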
Target sequence (P53350 whole entry, looked up): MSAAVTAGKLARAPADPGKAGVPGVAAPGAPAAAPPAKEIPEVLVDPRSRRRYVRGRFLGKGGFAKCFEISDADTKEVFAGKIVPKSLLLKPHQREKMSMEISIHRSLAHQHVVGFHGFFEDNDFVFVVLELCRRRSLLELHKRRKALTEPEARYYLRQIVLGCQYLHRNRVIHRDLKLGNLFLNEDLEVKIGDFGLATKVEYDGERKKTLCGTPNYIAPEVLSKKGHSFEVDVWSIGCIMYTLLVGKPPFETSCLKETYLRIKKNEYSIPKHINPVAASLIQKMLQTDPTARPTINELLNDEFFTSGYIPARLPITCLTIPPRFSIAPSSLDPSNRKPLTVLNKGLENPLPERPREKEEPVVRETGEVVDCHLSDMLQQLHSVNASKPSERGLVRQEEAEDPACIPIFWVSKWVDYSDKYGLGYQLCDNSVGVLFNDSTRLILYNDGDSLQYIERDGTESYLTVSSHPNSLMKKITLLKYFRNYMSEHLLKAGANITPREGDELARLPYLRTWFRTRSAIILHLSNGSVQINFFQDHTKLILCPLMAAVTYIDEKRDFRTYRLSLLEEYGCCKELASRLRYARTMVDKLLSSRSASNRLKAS
Plk1 PBD FP: Plk1 polo box domain binding inhibitors, primary screen, biochemical, fluorescence polarization | Serine/threonine-protein kinase PLK1 (Homo sapiens), P53350 | Plk1 PBD phosphopeptide binding | inhibition, %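 (tested at about 20 µM)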 | actives 0.13% (n = 97,000) | AID 693, 2007; in the data active means inhibition above about 34%, passing the limit was not always enough
PTPN22 inh 2: PTPN22 phosphatase inhibitors, primary screen, biochemical, DiFMUP fluorescence, 2 µM; Tyrosine-protein phosphatase non-receptor type 22 (Homo sapiens), Q9Y2R2; recombinant LYP catalytic domain; inhibition, % at 2 µM; actives 0.21% (n = 96,000); AID 640, 2007;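 active means inhibition at 2 µM at or above a set limit, the screen mean plus 3 SD, cut at about 24% in these data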;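 further: 0% = DMSO with enzyme and 100% = enzyme fully blocked by orthovanadate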
PTPN22 act conf: retest of PTPN22 activators, confirmation, biochemical, DiFMUP fluorescence, single concentration | activation, % at 2 µM | 100 tested, under 10 active | Recombinant LYP, activation; zero set by plate's median compound well | shares compounds with LYP act; call rule not given here
Active calls of the source: *; / = no result shown.

SMILES	LYP act	PLK1 kinase inh	Plk1 PBD FP	PTPN22 inh 2	PTPN22 act conf
CCN1CCCC1CNC(=O)c1cc(NC(C)=O)c(N(C)C)cc1OC (centres undefined)	2	-7	16	-4	/
CN(C)S(=O)(=O)N(CC(=O)Nc1ccccc1F)c1ccccc1	39*	-4	-15	-38	-4
COc1ccc(-n2nnnc2SCC(N)=O)cc1	1	-7	0	-6	/
O=C(Nc1ccc2c(c1)OCCO2)C1CCCN(S(=O)(=O)c2cccc3nsnc23)C1 (centres undefined)	42*	-14	1	-47	-5
CNS(=O)(=O)c1cccc(C(=O)OC2CCCCC2=O)c1 (centres undefined)	0	0	-5	0	/
Cc1nn(-c2ccc(C(=O)O)cc2)c(=O)c2ccccc12	-2	-9	26	0	/
COc1ccccc1NC(=O)CN1CCN(C(=O)c2ccco2)CC1	37*	-11	0	-38	0
Cn1nc(C(F)(F)F)cc1C(=O)NC1CCCCCC1	3	-13	-15	1	/
CCn1c(SCC(=O)N2CCCCC2C)nnc1-c1ccc(S(=O)(=O)N2CCN(C)CC2)cc1 (centres undefined)	-1	-6	-28	2	/
COc1ccc(-n2cnc3cc(NCc4ccccn4)ccc32)cc1	42*	-11	0	-38	-4
CCC(=O)c1ccc(N2CCN(C(=O)Cc3ccccc3)CC2)c(F)c1	41*	-17	3	-41	4
CN1C(=O)/C(=C/c2ccccc2OCc2cccc(F)c2)NC1=S	-5	-4	11	11	/
O=CNc1ccc(S(=O)(=O)NCc2ccccc2)cc1	0	-10	-24	0	/
CCOC(=O)c1cnn(-c2nc(-c3ccc(F)cc3)cs2)c1C(F)(F)F	40*	-17	15	-34	-3
CCOC(=O)c1cnn(-c2nc(-c3ccccc3)cs2)c1C(F)(F)F	-6	-19	20	8	/
Cc1ccc(N2CC(C(=O)NCCC(C)C)CC2=O)cc1 (centres undefined)	-9	-4	-11	10	/
CCOC(=O)CSc1cc(=O)n(CC)c2ccccc12	64*	-8	-17	-58	10
CC(C)OCCCNc1ncnc2c1cnn2-c1ccccc1	1	2	-12	-3	/
COc1ncnc2c1cnn2-c1ccccc1	38*	-3	-5	-38	1
CC(C)CNC(=S)NNC(=O)c1csc2ccccc12	37*	48	29	-43	3
COC(=O)C1=C(C)NC(=O)CC1c1cc(Br)ccc1F (centres undefined)	38*	-14	20	-43	-3
COc1cc(C(=S)N2CCCC2)cc(OC)c1O	15	-11	-23	-15	/
Cc1ccc(Cl)cc1NC(=O)c1cccc(OC(F)F)c1	40*	-9	13	-46	7
COc1cc(OC)cc(-c2cc3nc(C)c(CCC(=O)O)c(=O)n3[nH]2)c1	49*	7	36	-53	-2
CC1(C)CC(=O)C2=C(C1)N(Cc1ccco1)C(=O)C2(O)C(F)(F)F (centres undefined)	37*	-3	-5	-41	3
SMILES	LYP act	PLK1 kinase inh	Plk1 PBD FP	PTPN22 inh 2	PTPN22 act conf
O=c1c2c(nc3cc(-c4cccc(Cl)c4)[nH]n13)CCC2	43*	-9	1	-37	-5
Cc1oc(-c2ccc(Cl)cc2)nc1CS(=O)CC(=O)NCCCN(C)C1CCCCC1 (centres undefined)	-3	4	4	7	/
CCCCc1ccc(Nc2ncnc3nc[nH]c23)cc1	-8	32	11	5	/
CSc1nc(-c2ccccc2)nn1C(=O)c1ccccc1	52*	-3	5	-48	-2
Cc1cc(C)c2c(-n3cccc3)nn(CC#N)c2n1	-6	-14	-1	9	/
CCc1nc2c(c(SC)nn2-c2ccccc2)c(N)c1C(=O)OC	-4	-22	-8	6	/
